PubChem BioAssay AID2147 (National Center for Advancing Translational Sciences (NCATS), 2009)
Several values for one entry are separate records, joined by “and”; a condition that tells them apart may be missing. Equal entries are not always repeated. Out of some 230,000 compounds screened, about 3,600 (1.6%) were called active. Where a call stands in place of a potency, no number is given. Another 15% or so got no clear call; they are omitted. Calls come from the whole dose curve; as a rule, active = well fitted inhibition curve with a large enough effect (not every such curve was filed as active); inconclusive = small, poorly fitted or top-dose-only effect, or another doubt; inactive = no such curve, though single readings can be large or run the other way. Only a selection was taken, and actives are over-represented in it overall.

Biological target: Lysine-specific demethylase 4E (Homo sapiens) (UniProt B2RXH2)
Sequence (B2RXH2 1-337 limits assumed): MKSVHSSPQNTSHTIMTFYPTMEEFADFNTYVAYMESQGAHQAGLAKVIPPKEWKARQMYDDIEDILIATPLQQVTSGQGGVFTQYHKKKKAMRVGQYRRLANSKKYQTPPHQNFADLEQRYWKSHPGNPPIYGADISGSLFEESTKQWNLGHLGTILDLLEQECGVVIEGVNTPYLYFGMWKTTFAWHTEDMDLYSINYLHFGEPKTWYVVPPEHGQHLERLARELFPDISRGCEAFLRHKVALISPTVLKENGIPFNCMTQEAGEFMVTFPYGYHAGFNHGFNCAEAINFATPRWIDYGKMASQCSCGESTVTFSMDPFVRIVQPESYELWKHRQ
Assay: qHTS Assay for Inhibitors of Human Jumonji Domain Containing 2E (JMJD2E)
Settings: JMJD2E catalytic domain, FDH-coupled NADH fluorescence (FDH is formaldehyde dehydrogenase); series mostly up to 57.1 µM
Note: nearly all actives have a fitted effect of over 50% in size.
Potency is the fitted concentration of half-maximal effect.

SMILES | Potency | activity change, negative = inhibition
COc1ccc(C2C(C#N)=C(N)Oc3cc(N)ccc32)cc1OC (stereo not drawn) | 12.6 µM (active) | –
COc1cccc(/C=N/NC(=O)c2[nH]nc3c2CCc2ccccc2-3)c1O | inactive | –
COCCN1C=C2C(=O)C(C)(OC(=O)C3CCCC3)C(=O)C=C2C=C1c1ccsc1 (stereo not drawn) | 3.55 µM (active) | –
COc1ccc(-c2csc(Nc3ccc(O)cc3)n2)cc1 | inactive | –
Cc1cc(C)cc(C(=O)NC2C(=O)N3C(C(=O)O)=C(CSc4nnc(C)s4)CSC23)c1 (stereo not drawn) | inactive | –
CC(C)(C)c1cc(C(=O)N/N=C/c2ccc([N+](=O)[O-])s2)n[nH]1 | inactive | –
O=C1CCC(=O)N(O)CCCCCNC(=O)CCC(=O)N(O)CCCCCNC(=O)CCC(=O)N(O)CCCCCN1 | 7.94 µM (active) | –
Cc1cccc(C)c1NC(=S)N(Cc1cccnc1)Cc1ccccc1Cl | inactive | –
COc1ccc(C(=O)C2CCCN(C(=O)c3cnsn3)C2)c(C)c1 (stereo not drawn) | inactive | –
CCOc1cccc(/C=N/N2C(=O)CSC2=S)c1O | 31.6 µM (active) | –
Cc1ccc(N2C(=O)CC(Sc3ncn[nH]3)C2=O)cc1 (stereo not drawn) | 2.51 µM (active) | –
CC1(OC(=O)C2CCCC2)C(=O)C=C2C=C(c3ccc(C#N)cc3)OC=C2C1=O (stereo not drawn) | inactive | –
Cc1ccc(NC(=O)COc2ccc(-n3ccnc3)cc2)cc1Cl | inactive | –
CCN(CC(=O)NCCc1ccccc1)S(=O)(=O)c1ccccc1 | inactive | –
CC(=O)c1ccc2c(c1)OCCOCCOc1ccc(C(C)=O)cc1OCCOCCO2 | inactive | –
CCC1=C(C(=O)OC)C(c2cc(OC)ccc2OC)C(C#N)=C(N)O1 (stereo not drawn) | inactive | –
O=C(CSc1nc2ccccc2o1)N/N=C/c1ccccc1C(=O)O | inactive | –
Cc1ccc(S(=O)(=O)N(C)C)cc1NC(=O)c1n[nH]c(=O)c2ccccc12 | inactive | –
Oc1c(C(c2ccccn2)N2CCOCC2)ccc2cccnc12 (stereo not drawn) | inactive | –
O=C(NCCOCc1ccc(Cl)cc1)c1ncn[nH]1 | inactive | –
O=C(CCCN1C(=O)/C(=C/c2ccco2)SC1=S)Nc1ccccc1 | inactive | –
O=C(O)CC/C(=N\NC(=O)c1ccc(F)cc1)c1ccc(Br)cc1 | inactive | –

SMILES | Potency | activity change, negative = inhibition
O=C(Cn1nnc(N2CCCCC2)n1)c1ccc(Cl)c(Cl)c1 | inactive | –
Cc1ccc2cc(/C=N/NC(=O)[C@@H]3CCCN3)c(Cl)nc2c1 | inactive | –
COc1ccc2c(c1)O[C@@H](c1ccc3c(c1)OCO3)[C@H](OC(=O)NCCc1ccc(OC)c(OC)c1)C2=O | inactive | –
CC1(OC(=O)CCc2ccccc2)C(=O)C=C2C=C(c3ccc(C#N)cc3)N(CCc3ccccn3)C=C2C1=O (stereo not drawn) | – | -1.14% [at 11.4 µM] (inactive)
Oc1cccc(C2c3[nH]c4ccccc4c3CCN2Cc2cnn(-c3ccccc3)c2)c1 (stereo not drawn) | inactive | –
S=c1[nH]nc(Nc2ccccc2)s1 | 17.8 µM (active) | –
CCN(CC)CCCN=C(N)N | inactive | –
CCC(C)c1ccc(O)c(/C=N/O)c1 (stereo not drawn) | inactive | –
O=c1c(O)c(Br)ccc2c(Br)c(O)c(O)c(O)c12 | 7.08 µM (active) | –
O=c1c(-c2ccccc2)cnc2n1CCS2 | inactive | –
COc1cccc(/C=N/Nc2cc(C)nc(-c3ccccc3O)n2)c1O | inactive | –
CCc1c(C)[nH]c(=S)c(C#N)c1C | 20 µM (active) | –
Cc1c(CCO)sc[n+]1CC(=O)OC12CC3CC(CC(C3)C1)C2 | inactive | –
CCOC(=O)N1CCN(C(=O)c2cn(C)c3ccc(S(=O)(=O)N4CCCC4)cc3c2=O)CC1 | inactive | –
COc1ccc2c(=O)cc(-c3ccccc3)oc2c1O | inactive | –
COC(=O)C1=C(C)OC(N)=C(C#N)C1c1cc(OC)ccc1OC (stereo not drawn) | inactive | –
CN(CC(O)COc1ccc(S(=O)(=O)N2CCOCC2)cc1Cl)C1CCCCC1 (stereo not drawn) | inactive | –
O=C1CC(N2CCN(c3ccc(F)cc3)CC2)C(=O)N1c1ccccc1 (stereo not drawn) | inactive | –
COc1ccc(C2CC(=O)c3c(O)cc(OC4OC(COC5OC(C)C(O)C(O)C5O)C(O)C(O)C4O)cc3O2)cc1O (stereo not drawn) | inactive | –
Cn1c(CO)cnc1SCc1ccccc1 | inactive | –
NCCCCCC(=O)N/N=C/c1ccc2nccnc2c1 | inactive | –
COc1cccc([C@@H]2Oc3ccc(Br)cc3C(=O)[C@H]2OC(=O)NCc2ccc3c(c2)OCO3)c1 | inactive | –

SMILES | Potency | activity change, negative = inhibition
O=[N+]([O-])c1ccc(C=Nc2ccc(Cl)cc2Cl)s1 | 22.4 µM (active) | –
S=c1nc2ccccc2c2nc(-c3cccnc3)[nH]n12 | inactive | –
CCN(CC)c1ccc(/C=N/NC(=O)c2cnccn2)c(O)c1 | 10 µM (active) | –
CCCCc1nc2ccccc2c(=O)n1NC(=O)c1c(O)c2cccc3c2n(c1=O)CC3 | inactive | –
Cc1[nH]n(C)c(=O)c1N=Nc1ccc(S(C)(=O)=O)cc1 | inactive | –
CCOc1cccc(/C=N/NC(=S)NCCN2CCOCC2)c1O | 35.5 µM (active) | –
Cc1cc(=O)[nH]c(=S)[nH]1 | inactive | –
O=C(Nc1cccc(S(=O)(=O)NC2=NCCC2)c1)C1CCCCC1 | inactive | –
O=C(Nc1ccc(N2CCN(C(=O)c3ccccc3)CC2)c(Cl)c1)c1ncn[nH]1 | inactive | –
O=c1[nH]c2cccnc2n1-c1ccc([N+](=O)[O-])cc1 | inactive | –
CC(C)NC[C@H](O)c1ccc2ccccc2c1 | inactive | –
O=C1CC(Sc2ncn[nH]2)C(=O)N1c1ccccc1 (stereo not drawn) | 2.24 µM (active) | –
CCc1nc(C)cn1S(=O)(=O)c1cc([N+](=O)[O-])ccc1Cl | inactive | –
CCN(CC)S(=O)(=O)c1ccc(N2CCOCC2)c(NC(=O)C2COc3ccccc3O2)c1 (stereo not drawn) | inactive | –
Nc1cccc(S(=O)(=O)Nc2ccc(SC(F)F)cc2)c1 | inactive | –
CCc1ccc[n+](-c2nc([O-])sc2C=O)c1 | inactive | –
CC(C)(C)C(=O)Nc1c(Br)c(C2CC2)nn1-c1ccccc1 | inactive | –
CCOc1ccc(NC(=O)CCC(=O)N/N=C/c2ccc([N+](=O)[O-])s2)cc1 | inactive | –
CN(C)C(=O)c1nc2ccc(Cl)cn2c1CNCc1cccc(OC(F)(F)F)c1 | inactive | –
CS(=O)(=O)c1sc(C(=O)NC(=S)Nc2ccc(OC(F)(F)F)cc2)c2c1C=CCC2 | inactive | –
Cc1coc(C)c1C(=O)CC1(O)C(=O)N(C)c2ccc(Cl)cc21 (stereo not drawn) | inactive | –
N#C/C(=C\c1ccc(O)c(O)c1)C(=O)NCc1ccccc1 | 15.8 µM (active) and 20 µM (active) | –

SMILES | Potency | activity change, negative = inhibition
Oc1[nH]c2ccc(Br)cc2c1N=Nc1nn[nH]n1 | inactive | –
COCc1c(C(=O)N/N=C/C2CC=CCC2)nnn1-c1nonc1N (stereo not drawn) | inactive | –
CN(C(=O)CCn1c(=S)oc2ccccc21)C1CCCCC1 | inactive | –
CCNC(=O)c1c(O)c2cccc3c2n(c1=O)CC3 | 3.16 µM (active) | –
CCOc1ccccc1/C=c1\sc2nc(-c3ccco3)nn2c1=O | inactive | –
Cc1onc(C(=O)NN)c1-c1csc(COc2ccccc2)n1 | inactive | –
O=C(COc1ccc([N+](=O)[O-])cc1Cl)Nn1cnnc1 | inactive | –
COc1ccc(N(Cc2ccccc2)S(=O)(=O)c2cccc(C(=O)O)c2)cc1 | inactive | –
CN1CCN(c2ncc3c(n2)CC(c2ccccc2F)CC3=O)CC1 (stereo not drawn) | inactive | –
Cc1cc(=O)[nH]c(S)c1C#N | 28.2 µM (active) | –
OCC1(Cc2ccccc2C(F)(F)F)CCN(Cc2ccncc2)CC1 | inactive | –
Oc1ccc(N=Cc2sc3ccccc3c2Cl)cc1 | 12.6 µM (active) | –
COc1ccc(N=C(C)c2sc3ccccc3c2O)cc1 | inactive | –
CN1CCN(C2=NCCO2)CC1 | inactive | –
CCOC(=O)N1CCN(C(c2cccnc2)c2ccc3cccnc3c2O)CC1 (stereo not drawn) | 14.1 µM (active) | –
CCCCCCCC(=O)OC(CN1CCCCCC1)CN1CCCC1=O (stereo not drawn) | inactive | –
CC(=O)Nc1ccc(NC(=O)CSc2ncnc3c2cnn3Cc2ccccc2)cc1 | inactive | –
S=C(NCCc1ccccc1)N1CCCCC1 | inactive | –
NC(=O)C1(C(N)=O)OC1c1ccc(Cl)cc1Cl (stereo not drawn) | inactive | –
CC(C)(C)NCC(O)COc1cccc2[nH]c(=O)[nH]c12 (stereo not drawn) | inactive | –
COc1cc(C2C(C#N)=C(C)NC3=C2C(=O)CC(C)(C)C3)ccc1O (stereo not drawn) | 12.6 µM (active) | –
Oc1cc2c(cc1O)CN(C(=S)NCCc1ccc(Cl)cc1)CCC2 | 28.2 µM (active) | –

SMILES | Potency | activity change, negative = inhibition
CN1CCN(Cc2c(O)ccc3c2oc(=O)c2ccccc23)CC1 | inactive | –
CC(C)C[C@H](CO)Nc1nc(N(C)c2cccc(Cl)c2)c2ncn(C(C)C)c2n1 | inactive | –
COc1ccc(OC)c(Nc2nc(-c3ccc(O)c(O)c3)cs2)c1 | 28.2 µM (active) | –
CCOC(=O)CSc1nc(C)c(Oc2ccc(Cl)cc2Cl)c(=O)[nH]1 | inactive | –
CCN1/C(=C\c2ccc3ccccc3[n+]2CC)Sc2cc(C)ccc21 | 1.41 µM (active) | –
CC(=O)c1nnn(-c2ccc(Cl)cc2C#N)c1C | inactive | –
COc1cccc(/C=N\NC(=O)C2=NNC(=O)C2C)c1O (stereo not drawn) | 7.08 µM (active) | –
Cc1cc(N2CCN(c3ccc(F)cc3)CC2)n2ncnc2n1 | inactive | –
CCc1cccc2c(=O)c(C(=O)NCCCOC)c[nH]c12 | inactive | –
COc1ccc(CCNS(=O)(=O)c2cccc3cccnc23)cc1OC | inactive | –
Cn1nc(C(F)(F)F)cc1C(=O)O | inactive | –
COc1cccc(N2C(=O)CC(N3CCc4ccccc4C3)C2=O)c1 (stereo not drawn) | inactive | –
COc1ccc(-c2csc(Nc3ccccn3)n2)cc1 | inactive | –
COC(=O)c1cc(C(=O)CSc2nc(C)cc(C)n2)ccc1O | inactive | –
Cc1c(CCOC(=O)c2cc([N+](=O)[O-])ccc2Cl)sc[n+]1CCCCS(=O)(=O)[O-] | inactive | –
CC(C)(C)C(=O)OCc1nc(-c2ccc(O)c(O)c2)cs1 | 12.6 µM (active) | –
CCn1cc(C(=O)NCC2CCCO2)c(=O)c2cc(S(=O)(=O)N3CCCCC3)ccc21 (stereo not drawn) | inactive | –
Cc1ccc(C(=O)NCCNC(=O)c2ccccc2)cc1 | inactive | –
Cc1nc(N)sc1N=Nc1c(C)n(C)n(-c2ccccc2)c1=O | inactive | –
CCCN1C(=O)C(Cc2nc3ccccc3c(=O)n2-c2ccccc2)c2cc(C)ccc21 (stereo not drawn) | inactive | –
